Data on eleven compounds can be found in PubChem BioAssay (NCATS).

Results filed as inconclusive are left out. Where a call stands in place of a potency, no number is given. Calls of active or inactive are those of the source. Calls follow the shape of the dose curve; as a rule, active = well fitted curve in the direction sought with a large enough effect; inconclusive = small, poorly fitted or top-dose-only effect, or another doubt; inactive = no such curve, though single readings can be large; an effect the other way counts as inactive or inconclusive.

Experiment [1] concerns the target N-terminal Xaa-Pro-Lys N-methyltransferase 1 (Homo sapiens) (UniProt Q9BV86). Briefly: Confirmatory qHTS for Inhibitors of N-terminal methyltransferase 1 (NTMT1): MTaseGlo Assay (AID 1645874). Also: potency is read from the fitted curve at half-maximal effect; nearly all actives have a fitted effect of over 65% in size. To be noted: NTMT1 enzyme, MTase-Glo SAH luminescence; series mostly up to 51.5 µM. In outline:
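Compounds are incubated with 125 nM NTMT1 and 100 uM SAM for 15 min before the SPKRIA peptide (1 uM) starts a 30 min room-temperature methylation. SAH is measured by coupled luciferase luminescence and curves fitted to a Hill equation.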
On the technique in general: In qHTS, concentration-response curves come from the screen itself.

In experiment [2] the target is Calcium and integrin-binding protein 1 (Homo sapiens) (UniProt Q99828). As to the kind of experiment: Primary qHTS for Identification of Calcium Integrin Binding Protein 1 (CIB1) Competitor (AID 1508620).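 Also: GST tagged CIB1 binding a fluorescein labelled alphaIIb integrin peptide tracer; top concentration of the series differs between compounds.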 To be noted: CIB1-GST / FITC-alphaIIb peptide fluorescence polarization; series mostly up to 57.7 µM. In outline: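 Fluorescence polarization competition: CIB1-GST (1 uM final) preincubated with compound 15 min at room temperature, then FITC-labeled alphaIIb peptide (100 nM final) added for another 15 min. Polarization read at Ex 480/Em 540.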
Chain of Calcium and integrin-binding protein 1 (Homo sapiens) (Q99828 whole entry, looked up): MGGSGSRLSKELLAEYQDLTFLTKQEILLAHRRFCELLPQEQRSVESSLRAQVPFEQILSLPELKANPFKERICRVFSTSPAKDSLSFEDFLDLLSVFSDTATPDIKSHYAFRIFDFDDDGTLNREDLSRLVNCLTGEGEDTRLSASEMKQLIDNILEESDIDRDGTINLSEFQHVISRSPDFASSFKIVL

Chain of N-terminal Xaa-Pro-Lys N-methyltransferase 1 (Homo sapiens) (Q9BV86 whole entry, looked up): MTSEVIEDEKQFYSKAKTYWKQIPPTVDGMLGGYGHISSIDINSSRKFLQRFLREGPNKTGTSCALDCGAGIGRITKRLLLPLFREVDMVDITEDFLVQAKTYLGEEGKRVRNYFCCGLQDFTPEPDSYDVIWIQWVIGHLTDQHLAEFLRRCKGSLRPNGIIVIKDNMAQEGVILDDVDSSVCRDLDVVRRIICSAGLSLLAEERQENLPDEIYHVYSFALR

With `N#Cc1cccc(-c2c[nH]c3ncnc(N4CCOCC4)c23)c1`, the Potency in experiment [1] is 39.8 µM (active). Regarding `CC(=O)OC(C)(C)/C=C/C(=O)[C@](C)(O)C1[C@H](O)C[C@@]2(C)[C@@H]3CC=C4[C@@H](C[C@H](O[C@@H]5O[C@H](CO)[C@@H](O)[C@H](O)[C@H]5O)C(=O)C4(C)C)[C@]3(C)C(=O)C[C@]12C` (stereo partly specified), the Potency entry in experiment [2] was “inactive”. The same measure, in the same setting: in the case of `CC(=O)O[C@@H]1C=C2[C@H](CC[C@@]3(C)[C@@]2(O)CC[C@H]2Cc4c([nH]c5ccccc45)[C@@]23C)O[C@@H]1C(C)(C)O` it was “inactive”; in that of `CCC(C)/C=C(C)/C=C/C1=CC2=C(Cl)C(=O)C(C)(O)C(=O)C2(O)C(OC)O1` (stereo unspecified), “inactive”; in that of `CC(=O)O[C@@H]1C[C@@H](C)[C@](O)(CCC2=CC(=O)OC2)[C@@]2(C)CCCC(C)(C)C12` (stereo partly specified), “inactive”. Same read-out and setting: for `COc1cc(O)c(C(=O)O)c(CCc2ccccc2)c1` the value was “inactive”. Same read-out and setting: for `CC1OC(OC2CCC3(C)C(CCC4(C)C3C=CC35OCC6(CCC(C)(C)CC63)CCC45C)C2(C)CO)C(OC2OC(CO)C(O)C(O)C2O)C(O)C1OC1OC(CO)C(O)C(O)C1O` (stereo unspecified) the value was “inactive”. Regarding `C=C1Cc2c(Cl)cc3[nH]c4c5c3c2[C@@]2(O)[C@@H]1C[C@@H]2C(C)(C)O[C@H]5C1CC[C@@]2(O)[C@@]35O[C@@H]3[C@H]3OC(C)(C)[C@H]3O[C@H]5CC[C@]2(C)[C@@]41C` (stereo partly specified), the Potency result in experiment [2] was “inactive”. The same measure, in the same setting: for `Cc1c(-c2ccc3c(c2)OCO3)oc2ccc(C(O)C(C)O)cc12` (stereo unspecified) the value was “inactive”. Still for that read-out and setting: for `COc1c(C)c(OCC=C(C)C)cc2c1CNC2=O` the value was “inactive”; for `COc1c2cc(c(O)c1OC)CCCCC(O)CCc1ccc(O)c-2c1` (stereo unspecified), “inactive”.
